PubChem BioAssay AID463173 (ICCB-Longwood Screening Facility, Harvard Medical School, 2010)
Among all 52,000 compounds or so, about 4,300 (8.3%) were called active. The list comes from a sample in which actives are over-represented; it also holds similar structures and randomly drawn compounds. Unmarked numbers belong to inactive results. No stated cut-off is given here; in the data, active means survival mostly below about 52% (no sharp cut-off); inactive means mostly above about 56%.

Tested on: DeltatarO mutant
Experiment: growth inhibition of S. aureus wild type versus tarO mutant, primary screen, teichoic acid synthesis inhibitors, RN4220, OD600 (AID 463173)
Settings: OD600, 18 h, stronger effect = lower value, screened at 18.75 µg/mL (by protocol)

Row | Compound | survival
1 | CCOc1ccccc1NC(=O)Cn1c(=O)n(Cc2ccccc2)c(=O)c2c(C)c(C)sc21 | 66%
2 | CC1CCN(C(=O)C(C)Sc2nnc3c(n2)[nH]c2ccccc23)CC1 (centres undefined) | 102%
3 | CCn1c(=O)cc(OCC(=O)NCc2ccccc2Cl)c2ccccc21 | 40% (active)
4 | Cc1ccc(N2CCN(C(=O)c3cnn(-c4ccc(F)cc4F)c3C3CCN(C(=O)OC(C)(C)C)CC3)CC2)c(C)c1 | 91%
5 | Cc1ccc(S(=O)(=O)NCC(c2ccc(N(C)C)cc2)N2CCc3ccccc32)cc1C (centres undefined) | 131%
6 | COc1cccc(CC(=O)Nc2ccc3nc(N4CCC(C)CC4)cc(C)c3c2)c1 | 49%
7 | CC(C)C(=O)Nc1ccc2nc(SCC(=O)N3CCc4ccccc43)sc2c1 | 97%
8 | Cc1ccccc1NC(=O)c1sc2nc(-c3cc4ccccc4oc3=O)[nH]c(=O)c2c1C | 52%
9 | Cc1ccc(OCC(=O)OCc2cc(=O)n3nc(-c4cccs4)sc3n2)cc1C | 102%
10 | Cc1ccc(NS(=O)(=O)c2ccc3[nH]c4c(c3c2)CCCCCC4)cc1 | 84%
11 | O=C(Cn1ccc2cc(S(=O)(=O)N3CCCCC3)ccc21)NCc1cccc(Cl)c1 | 117%
12 | Cc1ccccc1CN1c2ccccc2-c2nc(SCC(=O)c3ccccc3)ncc2S1(=O)=O | 102%
13 | COc1ccc(CC(=O)NC2CC(=O)N(c3cccc(F)c3)C2)cc1 (centres undefined) | 94%
14 | CCCCN(CC)CCCNC(=O)c1nn(-c2ccc(OC)cc2)c(=O)c2c1c1ccccc1n2C | 123%
15 | O=C(Nc1ccc(Cl)cc1)C(NS(=O)(=O)c1cccs1)c1ccccc1 (centres undefined) | 19% (active)
16 | COc1ccc(C2C(C(=O)Nc3ccc(C)cc3C)=C(C)Nc3nc(SCc4cccc(C)c4)nn32)c(OC)c1 (centres undefined) | 164%
17 | COc1ccc(Cl)cc1C(=O)N1CCCC1 | 100%
18 | Cc1ccc(NC(=O)CSc2nnc3scc(-c4ccc(Cl)cc4)n23)cc1 | 49%
19 | COc1ccc(CCNc2nc3cc(OC)c(OC)cc3c3nc(-c4ccccc4)nn23)cc1OC | 93%
20 | Cc1cc2oc(=O)c(CC(=O)O)c(C)c2c2occ(-c3ccc(F)cc3)c12 | 49%
21 | CC(=O)c1ccc(NC(=O)C2CCC(CNS(=O)(=O)c3ccc(Br)s3)CC2)cc1 (centres undefined) | 69%
22 | COc1ccc(-n2cc(C(=O)NCCc3cc(OC)ccc3OC)c3ccccc3c2=O)cc1 | 55% (active)
23 | Cc1ccc(C(=O)Nc2c(C(=O)Nc3ccc(C)c(C)c3)sc3nc(C)cc(C)c23)cc1 | 54%
24 | Cc1nonc1OCCn1nnc(N)n1 | 95%

Row | Compound | survival
25 | CCSc1nc2n(n1)C(c1ccc(Cl)cc1Cl)C(C(=O)Nc1ccccc1C)=C(C)N2 (centres undefined) | 67%
26 | Cc1c(CCNC(=O)c2ccc(C(C)(C)C)cc2)sc2nc(-c3ccc(F)cc3)nn12 | 82%
27 | Cc1ccc(NC(=O)CCCc2nc(-c3ccco3)no2)cc1Cl | 80%
28 | O=C(O)c1cc(-n2c(/C=C\c3ccc(F)cc3)nc3ccccc3c2=O)ccc1Cl | 94%
29 | Cc1cc(C)c(C(=O)Nc2ccccc2)c(SCC(=O)Nc2ccc(Br)cc2C)n1 | 38% (active)
30 | Cc1ccc(NC(=O)c2c(C)oc3nc(C)nc(N4CCCC4)c23)c(C)c1 | 70%
31 | CCOC(=O)c1cnc2c(C)cc(C)cc2c1Nc1ccc(N2CCOCC2)cc1 | 14% (active)
32 | COc1ccc(CNC(=O)C2CCN(C(=O)c3ccc(-n4ccc5ccccc54)s3)CC2)cc1 | 90%
33 | COC(=O)c1c(NC(=O)CS(=O)(=O)c2ccc(C)cc2)sc2c1CCCCC2 | 76%
34 | CC(=O)Nc1ccc(NC(=O)CCc2c(C)nc3c(c(C)nn3-c3ccccc3)c2C)cc1 | 107%
35 | COc1ccc(OC)c(CNC(=O)NCc2noc3ccc(C)cc23)c1 | 104%
36 | CCOC(=O)c1cccc(NC(=O)c2cc3cc4cc(OC)ccc4nc3s2)c1 | 76%
37 | COc1cc(OC)c(NC(=O)Cn2cnc3sc(C)c(S(=O)(=O)N4CCN(C)CC4)c3c2=O)cc1Cl | 157%
38 | COc1ccc(C(=O)COC(=O)c2cc(-c3cccs3)nc3ccccc23)cc1 | 58%
39 | CCC(C(=O)Nc1cccc(C#N)c1)n1nc(-c2ccccc2)ccc1=O (centres undefined) | 40% (active)
40 | COc1ccc(/C=C\c2onc(C)c2S(=O)(=O)N2CCC(C(=O)Nc3ccc(Cl)cc3)CC2)cc1 | 65%
41 | CN(C)S(=O)(=O)n1cc(/C=C(\NC(=O)c2ccccc2)C(=O)NCCCn2ccnc2)c2ccccc21 | 104%
42 | CC(=O)c1ccc(N2CCN(C(=O)NCc3noc4ccc(C)cc34)CC2)cc1 | 45%
43 | CCc1ccc(NC(=O)CN2C(=O)C(c3ccc(F)cc3)=NC2(C)C)cc1 | 81%
44 | Cc1ccc2c(CNCc3cccs3)c(C(=O)O)n(Cc3ccc(F)cc3)c2c1 | 82%
45 | CCCCc1nc2ccccc2n2c(-c3ccc(OC)cc3)c3c(=O)n(C)c(=O)n(C)c3c12 | 49%
46 | CCCCN(Cc1ccco1)C(=O)c1cc2c(s1)-c1c(C)cccc1OC2 | -2% (active)
47 | CCOc1ccc(CCNC(=O)CCSCc2cccc(Cl)c2)cc1OCC | 81%
48 | COc1cc2c(cc1NC(=O)C(C)Oc1ccccc1)oc1ccccc12 (centres undefined) | -1% (active)

Row | Compound | survival
49 | COc1ccc(-c2noc(COc3cc(C)c(Br)c(C)c3)n2)cc1OC | 60%
50 | COc1ccccc1N1CCN(S(=O)(=O)c2ccc(S(=O)(=O)NC3CCCC3)cc2)CC1 | 55% (active)
51 | CCOC(=O)c1c(C)oc2ncnc(NCCCN3CCN(c4cc(C)ccc4C)CC3)c12 | 101%
52 | COc1ccc(OC)c2sc(N3CCN(C(=O)c4ccco4)CC3)nc12 | 87%
53 | O=C(NCc1ccc2c(c1)CCN2C(=O)c1ccncc1)c1ccccc1F | 117%
54 | CCN(CC)S(=O)(=O)c1nnc(NC(=O)c2ccccc2Cl)s1 | 70%
55 | Cc1ccc(C(=O)c2oc3ccccc3c2NC(=O)COc2ccc(Cl)c(C)c2)cc1 | 90%
56 | CCCCN(C)C(=O)Cn1cnc2sc(C)c(S(=O)(=O)N3CCN(c4ccccc4OC)CC3)c2c1=O | 70%
57 | O=C(Oc1ccccc1Cl)c1cc(-c2ccc3c(c2)OCCO3)on1 | -2% (active)
58 | CCOc1ccc(-c2nc(SCC(=O)c3ccccc3)n[nH]2)cc1 | 179%
59 | CCCS(=O)(=O)N1CC(=O)N(c2ccc(C)cc2C)C(C)(C(=O)NC2CCCCCC2)C1 (centres undefined) | 67%
60 | Cc1ccc(Cl)cc1N1CCN(C(=O)C(C)n2ncn3cccc3c2=O)CC1 (centres undefined) | 66%
61 | CCc1ccc(S(=O)(=O)Nc2cc3c(cc2C)n(C)c(=O)c(=O)n3C)cc1 | 64%
62 | CC(C)c1ccc(NC(=O)c2cnn3c(C(F)F)cc(-c4ccccc4)nc23)cc1 | 65%
63 | Cc1cc(C)n(-c2nc(C)c(C)c(=O)n2CC(=O)Nc2cccc([N+](=O)[O-])c2)n1 | 52% (active)
64 | CCCCCn1c(=O)[nH]c2cc(C(=O)N3CCN(c4cccc(C(F)(F)F)c4)CC3)ccc2c1=O | 66%
65 | O=C(Nc1cccc(NC(=O)c2ccccc2F)c1)c1ccccc1 | 77%
66 | CC(=O)c1c(C)oc2c(Cl)cc(NS(=O)(=O)c3cc(C)c(C)cc3C)cc12 | 157%
67 | COc1ccc(-c2noc(=O)n2Cc2ccccc2)cc1 | 75%
68 | COc1cccc(C2C(C(=O)Nc3cccnc3)=C(C)Nc3nc(SCc4ccccc4)nn32)c1 (centres undefined) | 81%
69 | CCOc1ccccc1N1CCN(C(=O)C2CCN(Cc3ccc(OC)cc3)CC2)CC1 | 98%
70 | COc1cccc(CNC(=O)C2CCCN(S(=O)(=O)c3cn(C)cn3)C2)c1 (centres undefined) | 75%
71 | CCN1c2ccccc2-c2nc(SCC(=O)Nc3c(C)cc(C)cc3C)ncc2S1(=O)=O | 102%
72 | CCOC(=O)c1cnc2c(ccc3ccccc32)c1Nc1cccc(Cl)c1 | 14% (active)

Row | Compound | survival
73 | O=C(NCC(c1ccco1)S(=O)(=O)c1ccc(Cl)cc1)c1ccc(C(F)(F)F)cc1 (centres undefined) | 17% (active)
74 | Cc1cc(C)c(NC(=O)CSc2nc(=O)n(Cc3cccnc3)c3c2CCC3)c(C)c1 | 104%
75 | COc1ccc(Br)c2c1-c1nc(NC(=O)c3cccc(C)c3)sc1C2 | 44%
76 | COC(=O)c1c(NC(=O)c2cccs2)sc2c1C(C(=O)OC)CC2 (centres undefined) | 94%
77 | Cc1ccc2c(=O)cc(C(=O)Nc3c(C)n(C)n(-c4ccccc4)c3=O)oc2c1 | 39% (active)
78 | CC(C)c1ccc(Nc2c(-c3ccccn3)nc3ccccn23)cc1 | -4% (active)
79 | CCC(Cn1nnc2ccccc2c1=O)NC(=O)Nc1ccc(C)cc1C (centres undefined) | 44% (active)
80 | COC(=O)c1ccc(-n2nnc(-c3nc(-c4ccc5c(c4)OCO5)no3)c2C)cc1 | 82%
81 | CC(C)NC(=O)C1CCN(C(=O)c2cc3sccc3n2Cc2ccc(Cl)cc2)CC1 | 65%
82 | CCOc1ccc(NC(=O)CCNS(=O)(=O)c2cccc3nsnc23)cc1 | 52%
83 | CSc1nc(N)c(C#N)c(C(C)C)c1C#N | 75%
84 | CC1CCCN(S(=O)(=O)c2ccc(N3CCCCS3(=O)=O)cc2)C1 (centres undefined) | 74%
85 | COc1ccc(C(=O)CSc2nc3cc(C(=O)NC4CCCC4)ccc3c(=O)n2CC2CCCO2)cc1 (centres undefined) | 95%
86 | CS(=O)(=O)N1CCc2cc(C(=O)N3CCN(c4ccccc4F)CC3)ccc21 | 45%
87 | COc1cc2c(cc1OC)C1=C(C#N)CN(C3CCCCC3)CN1CC2 | 83%
88 | COc1ccc(CCNC(=O)CSc2nc3ccccc3nc2Cc2ccc(C)cc2)cc1OC | 35% (active)
89 | O=C(Nc1nnc(S(=O)(=O)N2CCCCCC2)s1)c1ccc(Br)cc1 | 60%
90 | COc1cc(NC(=O)Cn2c(=O)n(Cc3ccco3)c(=O)c3oc4ccccc4c32)cc(OC)c1 | 38% (active)
91 | O=C(c1ccc(F)cc1)C1CCN(S(=O)(=O)c2ccc(F)cc2)CC1 | 95%
92 | CC(=O)Nc1ccc(NS(=O)(=O)c2c(C(=O)N3CCCCCC3)c(C)n(C)c2C)cc1 | 66%
93 | CCOc1ccc(C2c3c(-c4cc(C)ccc4O)n[nH]c3C(=O)N2Cc2cccnc2)cc1OCC (centres undefined) | 72%
94 | Cc1ccc(NC(=O)CSc2nc3ccc(NC(=O)COc4ccc(C)cc4)cc3s2)cc1 | 83%
